Experiment [1] is described as follows: Caspase-3/7 induction in HepG2 cells by small molecules, qHTS assay (AID 1346978). Also: nearly all actives have a fitted effect of over 15% in size. Also: potency is read from the fitted curve at half-maximal effect. The gist of the method: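 Wild-type HepG2 cells, 2,000/well, settled 5 hr at 37 C and 5% CO2, then compound-treated for 17 hr; caspase-3/7 activity read by luminescent Caspase-Glo 3/7 after 30 min at room temperature.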
The nature of experiment [2]: Caspase-3/7 induction in CHO-K1 cells by small molecules, qHTS assay (AID 1346980). Also: nearly all actives have a fitted effect of over 15% in size. The gist of the method: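 Wild-type CHO-K1 cells exposed to compounds for 17hr at 37 C, 5% CO2. Caspase-3/7 activity then measured by Caspase-Glo 3/7 luminescence after 30min at room temperature.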
In experiment [3] the target is Nuclear receptor subfamily 1 group I member 2 (Homo sapiens) (UniProt O75469). Description: Human pregnane X receptor (PXR) small molecule agonists, qHTS assay (AID 1346982). Also: nearly all actives have a fitted effect of over 35% in size. Also: potency is read from the fitted curve at half-maximal effect. The gist of the method:
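Stable HepG2 line reporting PXR-mediated CYP3A4 expression via luciferase. Treatment: 24 hr with compounds in DMSO at 37 C. Detection: ONE-Glo luminescence.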
On the technique in general: qHTS replaces the single test concentration by a dilution series.

Experiment [4] has as its target Cytochrome P450 2D6 (Homo sapiens) (UniProt P10635). Description: Cytochrome P450 Family 2 Subfamily D Member 6 (CYP2D6) small molecule antagonists: luciferase reporter qHTS assay (AID 1671196). Also: nearly all actives have a fitted effect of over 50% in size. Also: potency is read from the fitted curve at half-maximal effect. The gist of the method: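 Chemicals tested for interference with CYP2D6 activity; proluciferin substrate, NADPH regeneration, 1 h at room temperature, luminescent detection.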
In general terms: Reporter assays use an easily measured gene product as a stand-in for the process of interest.

Experiment [5] has as its target Cytochrome P450 2C19 (Homo sapiens) (UniProt P33261). Kind of experiment: Cytochrome P450 Family 2 Subfamily C Member 19 (CYP2C19) small molecule antagonists: luciferase reporter qHTS assay (AID 1671197). Also: nearly all actives have a fitted effect of over 65% in size. Also: potency is read from the fitted curve at half-maximal effect. The gist of the method: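 CYP2C19 P450-Glo, 1536-well qHTS. Cpd + enzyme/proluciferin substrate 10 min RT; + NADPH regen, 37C 1 h; stop with luciferin detection reagent, 20 min RT, luminescence (RLU). Pos ctrl ketoconazole.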

Experiment [6] has as its target Cytochrome P450 2C9 (Homo sapiens) (UniProt P11712). Kind of experiment: Cytochrome P450 Family 2 Subfamily C Member 9 (CYP2C9) small molecule antagonists: luciferase reporter qHTS assay (AID 1671198). Also: nearly all actives have a fitted effect of over 50% in size. Also: potency is read from the fitted curve at half-maximal effect. The gist of the method: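 P450-Glo proluciferin substrate with CYP2C9 enzyme; 10 min RT preincubation, then NADPH regeneration 1 h at 37C; luciferin detection reagent 20 min RT, luminescence in relative luminescence units.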

The target of experiment [7] is Cytochrome P450 1A2 (Homo sapiens) (UniProt P05177). Kind of experiment: Cytochrome P450 Family 1 Subfamily A Member 2 (CYP1A2) small molecule antagonists: luciferase reporter qHTS assay (AID 1671199). Also: nearly all actives have a fitted effect of over 50% in size. Also: potency is read from the fitted curve at half-maximal effect. The gist of the method:
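Read-out is luminescence from luciferin detection reagent (20 min) proportional to CYP1A2 activity; compounds in DMSO preincubated 10 min with enzyme and proluciferin substrate, then NADPH regeneration solution, 1 h, room temperature.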

The target in experiment [8] is Voltage-gated inwardly rectifying potassium channel KCNH2 (Homo sapiens) (UniProt Q12809). Kind of experiment: Human Ether-a-go-go-Related Gene (hERG) channel small molecule antagonists: fluorescence cell-based qHTS assay (AID 1671200). Also: nearly all actives have a fitted effect of over 50% in size. Also: potency is read from the fitted curve at half-maximal effect. The gist of the method: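 Measured: Tl+ flux via fluorescence (480/540 nm) in hERG-expressing U2OS cells after 1 h dye loading at room temperature.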
For orientation: hERG is a cardiac potassium channel; its block is linked to QT prolongation.

Experiment [9] has as its target Cytochrome P450 3A4 (Homo sapiens) (UniProt P08684). Kind of experiment: Cytochrome P450 Family 3 Subfamily A Member 4 (CYP3A4) small molecule antagonists: luciferase reporter qHTS assay (AID 1671201). Also: nearly all actives have a fitted effect of over 50% in size. Also: potency is read from the fitted curve at half-maximal effect. The gist of the method:
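Setup: enzyme-substrate mix, compound pin transfer, 10 min RT. Reaction: NADPH regeneration solution, 1 h RT. Readout: detection reagent stops turnover, luminescence measured after 20 min, expressed in relative luminescence units.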

Experiment [10] is described as follows: Caspase-3/7 induction in CHO-K1 cells by small molecules, qHTS cell viability counter screen (AID 1346979). Also: nearly all actives have a fitted effect of over 35% in size. The gist of the method:
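To flag cytotoxic compounds, treated CHO-K1 wild-type cells were given CellTiter-Fluor at 16hr and read fluorescently after 1hr at 37C; the caspase-3/7 luminescence was measured in these same wells.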

Experiment [11] is described as follows: Caspase-3/7 induction in HepG2 cells by small molecules, qHTS cell viability counter screen (AID 1346981). Also: nearly all actives have a fitted effect of over 30% in size. Also: potency is read from the fitted curve at half-maximal effect. The gist of the method: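 Treatment of HepG2 cells with DMSO-delivered compounds ran 16 hr at 37 C following a 5-hr pre-incubation of 2,000 cells/well. CellTiter-Fluor fluorescence, read after 1 hr, served as the viability measure in a qHTS format.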

For experiment [12], the target named is Nuclear receptor subfamily 1 group I member 2 (Rattus norvegicus) (UniProt Q9R1A7). Description: Rat pregnane X receptor (rPXR) activation by small molecules, qHTS assay (AID 1346983). Also: nearly all actives have a fitted effect of over 20% in size. The conditions noted are these: rPXR luciferase reporter cells, One-Glo luminescence, 24 h; max activation: hits give high values. The gist of the method: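 Cell-based rPXR activation assay: rPXR cells, 2,000 per well, rested 5hr at 37 C, then exposed to compounds in DMSO for 24 hr at 37 C. Luciferase activity read by One-Glo luminescence after 30 min at room temperature.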

The target in experiment [13] is Nuclear receptor subfamily 1 group I member 2 (Homo sapiens) (UniProt O75469). Description: CYP3A4 induction through human pregnane X receptor (PXR) by small molecules, qHTS assay (AID 1346984). Also: nearly all actives have a fitted effect of over 40% in size. The gist of the method: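 After 24 h at 37C with compound, DPX-2 cells (HepG2, co-transfected PXR response element and CYP3A4 promoter-luciferase) got 3uM final P450-Glo Luciferin-IPA for 3 h; One-Glo luminescence followed.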

The target is the same in experiment [14]. Description: Human pregnane X receptor (PXR) activation by small molecules, qHTS assay (AID 1346985). Also: nearly all actives have a fitted effect of over 40% in size. The gist of the method:
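DPX-2 cells (HepG2 co-transfected with a PXR response element and a CYP3A4-promoter luciferase construct) were seeded at 2,000 per well, rested 5 hr at 37C, then exposed to DMSO-dissolved compounds for 24 hr. Activation was read as luciferase luminescence.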

Several values for one entry are separate records, joined by “and”; a condition that tells them apart may be missing. Equal entries are not always repeated. Unmarked numbers belong to inactive results. Records with an inconclusive call do not appear. Activity calls are given as the source filed them. Calls follow the shape of the dose curve; as a rule, active = well fitted curve in the direction sought with a large enough effect in the repeat runs; inconclusive = weak or mixed curves; inactive = no such curve, though single readings can be large; an effect the other way counts as inactive or inconclusive.
% is scaled to controls: 0 for no effect and ±100 for the full control effect.

Voltage-gated inwardly rectifying potassium channel KCNH2 (Homo sapiens), sequence (Q12809 whole entry, looked up): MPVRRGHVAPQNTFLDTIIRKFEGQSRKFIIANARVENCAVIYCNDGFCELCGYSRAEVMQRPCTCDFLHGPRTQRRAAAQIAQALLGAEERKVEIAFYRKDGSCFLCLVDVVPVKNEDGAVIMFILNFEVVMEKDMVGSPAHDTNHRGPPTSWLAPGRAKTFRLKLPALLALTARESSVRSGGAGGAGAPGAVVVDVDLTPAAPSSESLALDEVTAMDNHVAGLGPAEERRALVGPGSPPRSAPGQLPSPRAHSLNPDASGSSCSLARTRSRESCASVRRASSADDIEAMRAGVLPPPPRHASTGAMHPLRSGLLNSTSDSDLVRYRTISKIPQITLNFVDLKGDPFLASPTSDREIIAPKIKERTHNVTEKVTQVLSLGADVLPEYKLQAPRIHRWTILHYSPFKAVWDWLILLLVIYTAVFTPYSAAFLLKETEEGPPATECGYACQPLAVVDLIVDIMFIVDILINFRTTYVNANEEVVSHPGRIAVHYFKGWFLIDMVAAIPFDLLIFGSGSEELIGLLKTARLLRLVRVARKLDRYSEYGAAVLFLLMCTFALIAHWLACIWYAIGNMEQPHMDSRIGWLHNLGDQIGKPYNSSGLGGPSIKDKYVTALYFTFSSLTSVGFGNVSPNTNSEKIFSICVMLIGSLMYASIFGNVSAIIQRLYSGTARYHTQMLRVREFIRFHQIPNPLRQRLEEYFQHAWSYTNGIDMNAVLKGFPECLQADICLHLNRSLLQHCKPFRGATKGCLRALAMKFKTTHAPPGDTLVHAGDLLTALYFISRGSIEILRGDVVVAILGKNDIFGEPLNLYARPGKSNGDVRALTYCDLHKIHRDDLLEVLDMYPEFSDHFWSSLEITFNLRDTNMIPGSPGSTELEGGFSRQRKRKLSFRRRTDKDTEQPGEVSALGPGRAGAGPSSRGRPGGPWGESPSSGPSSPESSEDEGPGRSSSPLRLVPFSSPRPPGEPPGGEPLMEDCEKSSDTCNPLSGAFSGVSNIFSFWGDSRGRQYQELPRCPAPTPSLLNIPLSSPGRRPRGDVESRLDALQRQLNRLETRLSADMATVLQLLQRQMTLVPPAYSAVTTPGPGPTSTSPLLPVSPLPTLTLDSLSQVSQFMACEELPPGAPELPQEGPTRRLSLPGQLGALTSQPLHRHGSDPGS
Cytochrome P450 3A4 (Homo sapiens), sequence (P08684 whole entry, looked up): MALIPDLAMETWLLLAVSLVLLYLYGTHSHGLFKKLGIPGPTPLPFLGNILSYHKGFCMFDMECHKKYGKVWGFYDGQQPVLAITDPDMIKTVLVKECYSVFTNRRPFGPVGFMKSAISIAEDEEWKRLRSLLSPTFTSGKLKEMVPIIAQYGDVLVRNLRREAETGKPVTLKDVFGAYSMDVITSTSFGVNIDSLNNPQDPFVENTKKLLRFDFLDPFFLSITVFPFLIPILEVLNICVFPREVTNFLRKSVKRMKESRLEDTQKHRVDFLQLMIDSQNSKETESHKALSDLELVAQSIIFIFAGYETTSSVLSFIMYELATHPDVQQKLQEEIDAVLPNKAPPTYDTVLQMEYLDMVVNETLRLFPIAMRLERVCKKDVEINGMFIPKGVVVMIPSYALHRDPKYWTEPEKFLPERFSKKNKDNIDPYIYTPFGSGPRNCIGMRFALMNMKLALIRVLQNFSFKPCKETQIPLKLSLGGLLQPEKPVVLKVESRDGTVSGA
Cytochrome P450 2D6 (Homo sapiens), sequence (P10635 whole entry, looked up): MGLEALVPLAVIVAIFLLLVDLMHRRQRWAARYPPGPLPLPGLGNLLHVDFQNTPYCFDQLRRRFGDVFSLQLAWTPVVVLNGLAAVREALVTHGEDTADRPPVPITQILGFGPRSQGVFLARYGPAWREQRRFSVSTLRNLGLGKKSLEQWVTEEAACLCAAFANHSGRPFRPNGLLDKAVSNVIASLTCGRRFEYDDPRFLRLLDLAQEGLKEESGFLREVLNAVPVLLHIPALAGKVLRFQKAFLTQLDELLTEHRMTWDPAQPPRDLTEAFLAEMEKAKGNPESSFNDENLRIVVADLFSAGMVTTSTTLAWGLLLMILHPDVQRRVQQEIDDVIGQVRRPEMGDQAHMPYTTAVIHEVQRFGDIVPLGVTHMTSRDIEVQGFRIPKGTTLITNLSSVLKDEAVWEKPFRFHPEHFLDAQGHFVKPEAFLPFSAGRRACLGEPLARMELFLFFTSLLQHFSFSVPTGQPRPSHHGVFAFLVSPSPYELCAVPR
Nuclear receptor subfamily 1 group I member 2 (Rattus norvegicus), sequence (Q9R1A7 whole entry, looked up): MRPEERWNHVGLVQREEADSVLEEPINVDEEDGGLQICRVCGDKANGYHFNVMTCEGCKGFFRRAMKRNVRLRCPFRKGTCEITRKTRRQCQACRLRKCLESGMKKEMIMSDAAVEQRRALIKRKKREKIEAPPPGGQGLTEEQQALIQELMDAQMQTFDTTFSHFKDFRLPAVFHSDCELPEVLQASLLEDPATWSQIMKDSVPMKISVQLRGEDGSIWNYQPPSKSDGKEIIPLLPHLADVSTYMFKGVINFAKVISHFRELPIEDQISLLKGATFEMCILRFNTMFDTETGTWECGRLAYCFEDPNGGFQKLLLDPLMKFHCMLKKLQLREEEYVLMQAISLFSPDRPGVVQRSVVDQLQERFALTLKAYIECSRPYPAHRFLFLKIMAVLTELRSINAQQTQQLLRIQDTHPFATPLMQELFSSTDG
Nuclear receptor subfamily 1 group I member 2 (Homo sapiens), sequence (O75469 whole entry, looked up): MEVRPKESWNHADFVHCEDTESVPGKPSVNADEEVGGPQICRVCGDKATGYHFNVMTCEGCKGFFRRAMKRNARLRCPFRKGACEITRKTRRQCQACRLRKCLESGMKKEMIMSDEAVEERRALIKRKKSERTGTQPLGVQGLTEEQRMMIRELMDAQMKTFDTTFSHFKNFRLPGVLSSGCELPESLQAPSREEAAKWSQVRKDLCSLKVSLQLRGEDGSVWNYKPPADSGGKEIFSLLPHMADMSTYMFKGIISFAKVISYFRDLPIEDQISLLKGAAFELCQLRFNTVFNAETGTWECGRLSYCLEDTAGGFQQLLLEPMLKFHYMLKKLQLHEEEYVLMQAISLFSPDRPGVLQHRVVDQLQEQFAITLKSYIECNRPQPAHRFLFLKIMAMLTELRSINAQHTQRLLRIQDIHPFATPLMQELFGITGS
Cytochrome P450 2C19 (Homo sapiens), sequence (P33261 whole entry, looked up): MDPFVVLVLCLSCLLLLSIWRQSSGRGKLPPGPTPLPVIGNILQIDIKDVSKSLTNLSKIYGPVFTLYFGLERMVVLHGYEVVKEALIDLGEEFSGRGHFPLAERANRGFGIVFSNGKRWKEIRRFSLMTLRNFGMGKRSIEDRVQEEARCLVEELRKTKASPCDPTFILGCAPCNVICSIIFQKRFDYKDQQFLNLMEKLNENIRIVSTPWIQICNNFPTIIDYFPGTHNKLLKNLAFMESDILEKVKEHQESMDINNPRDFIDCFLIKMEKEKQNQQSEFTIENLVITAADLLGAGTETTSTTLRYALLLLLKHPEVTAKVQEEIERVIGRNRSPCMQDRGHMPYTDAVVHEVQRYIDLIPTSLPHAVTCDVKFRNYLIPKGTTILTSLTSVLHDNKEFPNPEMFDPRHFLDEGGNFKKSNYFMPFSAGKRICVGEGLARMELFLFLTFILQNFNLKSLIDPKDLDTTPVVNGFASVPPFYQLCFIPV
Cytochrome P450 2C9 (Homo sapiens), sequence (P11712 whole entry, looked up): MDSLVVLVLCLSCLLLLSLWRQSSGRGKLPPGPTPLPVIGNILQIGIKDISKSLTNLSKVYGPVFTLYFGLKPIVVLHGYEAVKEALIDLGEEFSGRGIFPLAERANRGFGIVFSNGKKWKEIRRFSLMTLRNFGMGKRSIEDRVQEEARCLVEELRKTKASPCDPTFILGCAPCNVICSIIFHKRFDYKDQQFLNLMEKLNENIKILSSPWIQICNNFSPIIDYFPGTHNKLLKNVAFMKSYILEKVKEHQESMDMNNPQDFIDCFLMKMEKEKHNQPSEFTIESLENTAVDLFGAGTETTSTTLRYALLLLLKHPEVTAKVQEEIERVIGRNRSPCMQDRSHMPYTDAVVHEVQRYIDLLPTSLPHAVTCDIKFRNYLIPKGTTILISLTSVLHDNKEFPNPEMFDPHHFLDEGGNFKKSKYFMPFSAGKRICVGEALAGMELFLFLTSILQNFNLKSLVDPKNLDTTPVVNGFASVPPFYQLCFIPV
Cytochrome P450 1A2 (Homo sapiens), sequence (P05177 whole entry, looked up): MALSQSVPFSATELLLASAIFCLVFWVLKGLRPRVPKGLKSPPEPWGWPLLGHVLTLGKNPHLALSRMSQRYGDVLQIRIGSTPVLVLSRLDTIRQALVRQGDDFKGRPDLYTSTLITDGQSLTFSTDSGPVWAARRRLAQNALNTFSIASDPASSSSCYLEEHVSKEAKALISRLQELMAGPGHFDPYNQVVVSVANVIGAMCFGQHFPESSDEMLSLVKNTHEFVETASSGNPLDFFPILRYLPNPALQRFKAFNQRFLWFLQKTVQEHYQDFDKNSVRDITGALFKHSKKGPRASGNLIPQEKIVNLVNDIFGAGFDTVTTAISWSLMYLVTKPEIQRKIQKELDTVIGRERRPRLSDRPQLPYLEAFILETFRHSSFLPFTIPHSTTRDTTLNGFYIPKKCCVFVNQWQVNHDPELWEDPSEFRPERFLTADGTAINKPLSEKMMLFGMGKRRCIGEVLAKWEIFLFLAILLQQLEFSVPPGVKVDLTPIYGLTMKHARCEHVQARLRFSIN

Turning to `CCC(C)(C)c1cc(O)c(C(C)(C)CC)cc1O`, the Potency result in [1], in [2], in experiment [4], in experiment [7], in experiment [8] and in experiment [9] was “inactive” throughout. Moreover, the values for the Potency in experiment [3], in [5] and in experiment [6] were 30.6 µM (active), 31.7 µM (active) and 63.3 µM (active), respectively.
For the compound `CN1[C@@H]2CC[C@@H]1CC(OC(=O)C(CO)c1ccccc1)C2` (some centres undefined), the Potency result in experiment [10], in experiment [2] and in experiment [11] was “inactive” each time.
Regarding `C=C(c1ccc(C(=O)O)cc1)c1cc2c(cc1C)C(C)(C)CCC2(C)C`, the Potency in [1] was 68.6 µM (active); in [6], 27.5 µM (active). For the same compound, the Potency result in experiment [3], in experiment [13], in [14], in experiment [4], in experiment [5] and in [7] was “inactive” throughout. For the same compound, the Potency result in experiment [8] and in [9] was “inactive” each time. Besides, the max activation in [12] is -18.2%.
With `CCC(=O)OCCc1ccccc1`, the Potency result in [1], in [2], in [11], in experiment [4], in [5] and in experiment [8] was “inactive” each time. Besides, in experiment [9], the Potency entry was “inactive”. Further, the Potency in [6] was 13.6 µM (active).
With `c1ccc(Nc2cccc3ccccc23)cc1`, the Potency entry in experiment [1] and in experiment [11] was “inactive” each time. The Potency in experiment [3] was 61.9 µM (active) and 30.6 µM (active); in experiment [4], 32.1 µM (active); in experiment [5], 5.09 µM (active) and 10 µM (active); in [6], 36.1 µM (active) and 35.6 µM (active); in experiment [7], 6.41 µM (active) and 17.8 µM (active); in [8], 35.1 µM (active) and 17.4 µM (active). Also, the Potency in [9] is 36.1 µM (active) and 79.6 µM (active).
Turning to `CCCSS/C(CCO)=C(\C)N(C=O)Cc1cnc(C)nc1N`, the Potency result in experiment [1], in [11], in experiment [13], in experiment [14], in experiment [5] and in [7] was “inactive” each time. Besides, the max activation in [12] is 9.56%. The Potency in [4] is 34.7 µM (active); in [8] it was 12 µM (active).
On to `CC1CCCCN1CCCOC(=O)c1ccc(OC2CCCCC2)cc1` (centres undefined), for which the Potency entry in experiment [1], in experiment [11], in experiment [5], in experiment [6], in [7] and in [9] was “inactive” in each case. Also, the values for the Potency in experiment [4] and in [8] were 15.5 µM (active) and 2.68 µM (active), respectively.
Regarding `CCCCCCCCCCOCC(O)CN` (centres undefined), the Potency is 29.8 µM (active) in experiment [1]; 6.92 µM (active) in experiment [4]; 6.92 µM (active) in experiment [5]; 13.8 µM (active) in experiment [6]; 2.88 µM (active) in [7]; 23.9 µM (active) in [8]. Also, the max activation in [12] was -17.7%. Also, the Potency result in experiment [9] is “inactive”.
Take `CC1CNCC(C)O1` (centres undefined): the Potency result in experiment [1], in experiment [2], in [3], in experiment [4], in [5] and in experiment [6] was “inactive” in each case. Moreover, the Potency result in experiment [8] and in [9] was “inactive” throughout.
For the compound `C=CC(=O)OCCOCC(CC)(COCCOC(=O)C=C)COCCOC(=O)C=C`, the Potency entry in experiment [1] and in experiment [8] was “inactive” each time. Also, the Potency was 63.7 µM (active) in experiment [11]; 28.4 µM (active) in experiment [3]; 23.4 µM (active) in [5]; 26.3 µM (active) in [6]; 932 nM (active) in [9].
With `CCO[Si](CCCSSSSCCC[Si](OCC)(OCC)OCC)(OCC)OCC`, the Potency entry in experiment [1], in experiment [2], in [11] and in [8] was “inactive” in each case. The Potency in experiment [4] is 35.6 µM (active); in [5] it was 5.03 µM (active); in [6], 12.6 µM (active); in experiment [7], 71.1 µM (active); in [9], 2830 nM (active).

The values above are taken from PubChem BioAssay (Tox21).
